Assay results as given in PubChem BioAssay (NCATS).
Results filed as inconclusive are left out. The source made the active and inactive calls. The call rests on the fitted dose curve; in most records, active means well fitted inhibition curve with a large enough effect; inconclusive means small, poorly fitted or top-dose-only effect; inactive means flat fitted curve, though single readings scatter.

tested on: NIH3T3; test: Cytotoxic Profiling of Annotated Libraries Using Quantitative High-Throughput Screening (AID 1296008); settings: Five cell lines viability, CellTiter-Glo ATP luminescence, 48-72 h; max response: stronger effect = lower value; further: nearly all actives have a fitted effect of over 60% in size
Procedure, shortened: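 Compounds were pin-transferred onto cells and incubated 48 or 72 hr at 37 degree Celsius, 95% humidity. CellTiter-Glo was added, plates sat 10 min at room temperature, then ATP-coupled luminescence was imaged as the viability read-out.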
On the % scale 0 is the no-effect control and ±100 the full control effect.

Question: For O=C(/C=C/c1ccc(O)c(O)c1)O[C@@H]1[C@@H](O)[C@H](OC2CCCCC2O)O[C@H](CO)[C@H]1O (some centres undefined), which outcome is on record?
Answer: The outcome was “inactive”.

Question: Which max response does the source give for COc1cc(C(CO)CO[C@@H]2O[C@H](CO)[C@@H](O)[C@H](O)[C@H]2O)ccc1O (some centres undefined) here?
Answer: The max response was -7.99% (inactive).

Question: CC1(C)CC2C3=CCC4[C@@]5(C)CC[C@H](OC6OCC(O)C(OC7OC(CO)C(O)C(O)C7O)C6O)C(C)(C)C5CC[C@@]4(C)[C@]3(C)C[C@H](O)[C@@]2(CO)[C@H](OC(=O)c2ccccc2)C1 (some centres undefined) was tested. Which max response did it give?
Answer: The max response was -2.6% (inactive).

Question: For C=C[C@@]1(C)CCC2=C([C@H]1OC(C)=O)[C@H](OC(C)=O)CC1[C@](C)(C(=O)OC)CC[C@H](OC(C)=O)[C@]21C (some centres undefined), which outcome is on record?
Answer: Its outcome is “inactive”.

Question: For O=C(N[C@@H]1CC[C@@H](c2cccc(F)c2F)CN(CC(F)(F)F)C1=O)N1CCC(n2c(=O)[nH]c3ncccc32)CC1, which max response is on record?
Answer: Its max response is -12.6% (inactive).

Question: O=c1[nH]ccc2nc(-c3ccc(CN4CCC(c5nc(-c6ccccn6)n[nH]5)CC4)cc3)c(-c3ccccc3)cc12 was tested. Which outcome did it give?
Answer: Its outcome is “inactive”.

Question: Which max response does the source give for CC1=C2C[C@H]3OC(=O)[C@H](O)[C@@]4(O)[C@@H](C)[C@@H](O)[C@H](O)C([C@@]2(C)[C@H](O)[C@@H](O)C1)[C@@]34C (some centres undefined) here?
Answer: The max response was 2.2% (inactive).

Question: Which max response does the source give for C=CC(C)(O)CC/C=C(\C)C(=O)O[C@@H]1[C@@H](O)[C@H](OC(C)(C=C)CC/C=C(\C)C(=O)O[C@@H]2O[C@H](CO)[C@@H](O)[C@H](O)[C@H]2O)O[C@H](CO)[C@H]1OC(=O)/C(C)=C/CCC(C)(O)C=C (some centres undefined) here?
Answer: Its max response is 1.18% (inactive).

Question: With CC(C)(O)C1OC1C1=CC(=O)C2(C)OC2C1O (centres undefined) as the molecule, how does the max response read?
Answer: The max response was 3.09% (inactive).
